# Measurements: PubChem BioAssay (Tox21)
# Where “and” joins values, the source holds several entries; their conditions need not be identical. Equal entries are not always repeated. Results filed as inconclusive are left out. A call without a number means that no potency is given here. Where a structure was tested more than once in an assay, its records may differ in their call. Calls of active or inactive are those of the source. Unless noted, the call rests on the fitted dose curve; in most records, active means well fitted curve in the direction sought with a large enough effect in the repeat runs; inconclusive means weak or mixed curves; inactive means no such curve, though single readings can be large; an effect the other way counts as inactive or inconclusive.
# Legend:
# [1] = target: Retinoic acid receptor RXR-alpha (Homo sapiens) (UniProt P19793); assay: qHTS assay to identify small molecule agonists of the RXR signaling pathway (AID 1159527; calls by dose curve; further: nearly all actives have a fitted effect of over 35% in size; further: potency means the concentration at half of the fitted maximal effect)
# Summary of the method: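 Read-out: beta-lactamase FRET ratio (405 nm excitation, 460 and 530 nm emission) after 2 hr substrate loading at room temperature. Cells were RXR-alpha-UAS-bla HEK 293T treated with compounds for 16 hr in 2% charcoal-stripped FBS medium.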
# [2] = qHTS assay to identify small molecule agonists of the RXR signaling pathway - cell viability counter screen (AID 1159529); further: nearly all actives have a fitted effect of over 50% in size
# Summary of the method: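 HEK 293T RXRa-bla cells, 2% CS-FBS; 5 h settle; cpd 16 h 37 C, 5% CO2; CellTiter-Glo 30 min RT, luminescence. Tetraoctyl ammonium bromide as positive control.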
# [3] = qHTS assay to identify small molecule antagonists of the retinoid acid receptor (RAR) signaling pathway - cell viability counter screen (AID 1159551); further: nearly all actives have a fitted effect of over 35% in size
# Summary of the method: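 Measured by luminescent ATP detection, viability reflects C3RL4 cells treated 6 h at 37 C with test chemicals in the presence of 1 uM (final) retinol.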
# [4] = qHTS assay to identify small molecule antagonists of the retinoic acid receptor (RAR) signaling pathway (AID 1159552; further: nearly all actives have a fitted effect of over 50% in size)
# Summary of the method: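 Cells of the C3RL4 line were seeded, incubated overnight, then dosed with compounds in DMSO followed immediately by retinol (1 uM final). Six hours later luciferase detection reagent went in; signal was measured after 30 min at RT.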
# [5] = qHTS assay to identify small molecule agonists of the retinoic acid receptor (RAR) signaling pathway (AID 1159553); conditions: C3RL4 RARE luciferase reporter, agonist, 6 h; activation: at 73.3 µM (top of the series) unless noted
# Summary of the method: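 6 hr compound exposure (DMSO vehicle) of overnight-plated C3RL4 RARE-luc cells at 37 C; luminescence quantified after 30 min RT with luciferase reagent.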
# [6] = qHTS assay to identify small molecule antagonists of the estrogen related receptor (ERR) signaling pathway from Tox21 library - cell viability counter screen (AID 1224834); further: nearly all actives have a fitted effect of over 30% in size
# Summary of the method: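 Seeded ERR cells were rested 6 h at 37 C/5% CO2 before compounds, positive and negative controls or DMSO were added. Incubation continued for 17.5 h, and viability was then quantified by CellTiter-Fluor fluorescence.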
# [7] = target: Luciferin 4-monooxygenase (Photinus pyralis) (UniProt P08659); assay: qHTS assay to identify small molecule inhibitors of firefly luciferase (AID 1224835); further: nearly all actives have a fitted effect of over 25% in size
# Summary of the method: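 Biochemical qHTS: compounds run as interplate titrations against purified firefly enzyme, with D-luciferin and ATP each at its KM concentration. Light output recorded by CCD imaging.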
# [8] = qHTS assay to identify small molecule agonists of the constitutive androstane receptor (CAR) signaling pathway - cell viability counter screen (AID 1224836); further: nearly all actives have a fitted effect of over 45% in size
# Summary of the method: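 HepG2-CYP2B6-hCAR, 2500 cells/well, 4 h pre-incubation; cpd 15 conc + PK11195 0.75 uM final; 23 h, 37 C/5% CO2; CellTiter-Fluor, fluorescence.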
# [9] = qHTS assay to identify small molecule antagonists of the constitutive androstane receptor (CAR) signaling pathway - cell viability counter screen (AID 1224837); further: nearly all actives have a fitted effect of over 45% in size
# Summary of the method: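 To flag cytotoxic false antagonists, HepG2 hCAR/CYP2B6-2.2kb cells were treated 23 hr with 15-concentration compound series and 50 nM CITCO at 37 C/5% CO2; CellTiter-Fluor fluorescence was the measured end point.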
# [10] = target: Nuclear receptor subfamily 1 group I member 3 (Homo sapiens) (UniProt Q14994); assay: qHTS assay to identify small molecule antagonists of the constitutive androstane receptor (CAR) signaling pathway (AID 1224838);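 further: HepG2 cells stably expressing hCAR with CYP2B6 luciferase reporter stimulated by CITCO; nearly all actives have a fitted effect of over 40% in size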
# Summary of the method: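 Human hepatoma HepG2 cells expressing hCAR and a CYP2B6 promoter (2.2 kb) luciferase construct; compound titration (15 points) with 50 nM CITCO final, 24 h at 37 C/5% CO2; luminescence via ONE-Glo after 30 min at room temperature.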
# [11] = target: Nuclear receptor subfamily 1 group I member 3 (Homo sapiens) (UniProt Q14994); assay: qHTS assay to identify small molecule agonists of the constitutive androstane receptor (CAR) signaling pathway (AID 1224839); further: nearly all actives have a fitted effect of over 15% in size; further: potency means the concentration at half of the fitted maximal effect;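 on activation: HepG2 cells stably carrying human CAR and a CYP2B6 luciferase reporter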
# Summary of the method: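 HepG2-CYP2B6-hCAR cells, 2500/well, 4 h pre-incubation; compounds 15 conc.; PK11195 0.75 uM final; 24 h, 37 C/5% CO2; ONE-Glo luciferase read.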
# [12] = qHTS assay to identify small molecule antagonists of the estrogen related receptor signaling pathway with the pleiotropic PPARgamma coactivator (PGC) from Tox21 10K library - cell viability counter screen (AID 1224840; active means well fitted cell-killing curve with a large enough effect in the repeat runs, not every such curve was filed as active; further: nearly all actives have a fitted effect of over 40% in size)
# Summary of the method: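 Seeded PGC/ERR cells (2,000/well, 6 h, 37 C/5% CO2) get compound by pin tool; 17.5 h incubation at 37 C; CellTiter-Fluor added, 30 min, fluorescence measured.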
# [13] = qHTS assay to identify small molecule antagonists of the estrogen related receptor signaling pathway with the pleiotropic PPARgamma coactivator (PGC) from Tox21 10K library (AID 1224841; call rule not given here; further: actives are mostly falling curves and most rising ones were filed inactive; nearly all actives have a fitted effect of over 50% in size; further: potency means the concentration at half of the fitted maximal effect)
# Summary of the method: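 Test chemicals dissolved in DMSO were applied to pre-incubated (6 h) PGC/ERR cells at 2,000 cells/well for an 18 h, 37 C treatment; reporter luminescence was then read using One-Glo.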
# [14] = qHTS assay to identify small molecule agonists of the estrogen related receptor signaling pathway with the pleiotropic PPARgamma coactivator (PGC) from Tox21 10K library (AID 1224842); further: nearly all actives have a fitted effect of over 15% in size
# Summary of the method: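 PGC/ERR reporter cell line, 2,000 cells per well, incubated 6 h at 37 C before 23 nL compound in DMSO was added. After 18 h at 37 C, One-Glo luminescence read following 30 min at room temperature.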
# [15] = target: Thyrotropin receptor (Homo sapiens) (UniProt P16473); assay: qHTS assay to identify small molecule agonists of the thyroid stimulating hormone receptor (TSHR) signaling pathway (AID 1224843; calls by dose curve; further: nearly all actives have a fitted effect of over 45% in size)
# Summary of the method: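 HEK293/TSHR, 800 cells/well; cpd 30 min RT; add cAMP-d2 + anti-cAMP-cryptate, 1 h RT; fluorescence read on plate reader. 15-pt titration, n=3.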
# [16] = qHTS assay to identify small molecule agonists of the hypoxia (HIF-1) signaling pathway - cell viability counter screen (AID 1224844; calls by dose curve; further: nearly all actives have a fitted effect of over 50% in size)
# Summary of the method: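 HRE-bla ME-180; 0.5% dFBS; cpd 17 h, 37C, 5% CO2; CellTiter-Glo lum., 30 min RT, post-FRET read, same wells.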
# [17] = qHTS assay to identify small molecule agonists of H2AX (AID 1224845; active means well fitted activation curve with a large enough effect in the signal ratio in the repeat runs, not every such curve was filed as active; the % refers to the signal ratio)
# Summary of the method: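 Wild-type CHO-K1 cells, plated overnight, exposed 3hr at 37C to 15 concentrations (0.76% DMSO final). Lysed, then HTRF anti-pH2AX (S139) cryptate and anti-H2AX-d2 antibodies, 24 hr room temperature; 665/620 nm emission read.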
# [18] = qHTS assay to identify small molecule agonists of the hypoxia (HIF-1) signaling pathway (AID 1224846; active means well fitted activation curve with a large enough effect in the signal ratio in the repeat runs, not every such curve was filed as active; the % refers to the signal ratio)
# Summary of the method: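 Reporter induction in HRE-bla ME-180 cells is taken as agonism: cells sit 5 hrs after plating, receive compounds or DMSO only, incubate 17 hrs at 37C under 5% CO2, and are loaded with CCF4-AM for beta-lactamase FRET measurement.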
# Nuclear receptor subfamily 1 group I member 3 (Homo sapiens), sequence (Q14994 whole entry, looked up): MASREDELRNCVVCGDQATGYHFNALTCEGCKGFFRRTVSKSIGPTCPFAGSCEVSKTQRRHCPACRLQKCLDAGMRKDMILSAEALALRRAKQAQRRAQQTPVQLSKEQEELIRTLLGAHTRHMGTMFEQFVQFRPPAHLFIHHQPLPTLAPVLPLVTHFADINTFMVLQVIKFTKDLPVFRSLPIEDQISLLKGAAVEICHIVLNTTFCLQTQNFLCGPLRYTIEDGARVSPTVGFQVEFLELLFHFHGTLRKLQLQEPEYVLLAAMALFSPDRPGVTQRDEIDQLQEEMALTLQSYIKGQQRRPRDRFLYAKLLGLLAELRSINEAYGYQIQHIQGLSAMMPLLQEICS
# Luciferin 4-monooxygenase (Photinus pyralis), sequence (P08659 whole entry, looked up): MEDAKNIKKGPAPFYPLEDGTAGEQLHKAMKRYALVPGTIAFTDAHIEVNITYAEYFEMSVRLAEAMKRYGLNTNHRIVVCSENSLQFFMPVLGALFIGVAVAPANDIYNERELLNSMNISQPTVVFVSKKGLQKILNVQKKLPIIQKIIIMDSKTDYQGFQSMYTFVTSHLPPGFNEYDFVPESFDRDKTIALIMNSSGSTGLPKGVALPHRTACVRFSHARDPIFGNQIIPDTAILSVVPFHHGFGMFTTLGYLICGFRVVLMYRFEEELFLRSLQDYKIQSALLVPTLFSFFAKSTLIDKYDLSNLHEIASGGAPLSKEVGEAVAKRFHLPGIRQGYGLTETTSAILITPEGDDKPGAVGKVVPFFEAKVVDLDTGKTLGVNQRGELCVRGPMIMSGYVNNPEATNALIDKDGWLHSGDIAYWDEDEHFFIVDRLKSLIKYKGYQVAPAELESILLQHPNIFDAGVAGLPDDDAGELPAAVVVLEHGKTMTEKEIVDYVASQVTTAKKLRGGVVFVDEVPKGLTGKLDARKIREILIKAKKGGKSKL
# Retinoic acid receptor RXR-alpha (Homo sapiens), sequence (P19793 whole entry, looked up): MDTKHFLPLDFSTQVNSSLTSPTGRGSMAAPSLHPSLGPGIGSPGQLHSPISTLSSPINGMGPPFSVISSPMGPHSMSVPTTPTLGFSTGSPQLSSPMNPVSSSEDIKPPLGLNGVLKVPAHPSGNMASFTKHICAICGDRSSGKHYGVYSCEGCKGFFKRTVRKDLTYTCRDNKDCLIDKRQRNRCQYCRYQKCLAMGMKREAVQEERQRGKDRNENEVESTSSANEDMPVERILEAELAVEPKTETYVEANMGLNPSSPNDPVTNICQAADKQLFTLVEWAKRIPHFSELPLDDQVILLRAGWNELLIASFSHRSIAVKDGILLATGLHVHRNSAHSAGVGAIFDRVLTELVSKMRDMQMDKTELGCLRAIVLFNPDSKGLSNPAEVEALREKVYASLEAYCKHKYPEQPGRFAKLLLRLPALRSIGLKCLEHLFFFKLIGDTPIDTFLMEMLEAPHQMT
# Thyrotropin receptor (Homo sapiens), sequence (P16473 whole entry, looked up): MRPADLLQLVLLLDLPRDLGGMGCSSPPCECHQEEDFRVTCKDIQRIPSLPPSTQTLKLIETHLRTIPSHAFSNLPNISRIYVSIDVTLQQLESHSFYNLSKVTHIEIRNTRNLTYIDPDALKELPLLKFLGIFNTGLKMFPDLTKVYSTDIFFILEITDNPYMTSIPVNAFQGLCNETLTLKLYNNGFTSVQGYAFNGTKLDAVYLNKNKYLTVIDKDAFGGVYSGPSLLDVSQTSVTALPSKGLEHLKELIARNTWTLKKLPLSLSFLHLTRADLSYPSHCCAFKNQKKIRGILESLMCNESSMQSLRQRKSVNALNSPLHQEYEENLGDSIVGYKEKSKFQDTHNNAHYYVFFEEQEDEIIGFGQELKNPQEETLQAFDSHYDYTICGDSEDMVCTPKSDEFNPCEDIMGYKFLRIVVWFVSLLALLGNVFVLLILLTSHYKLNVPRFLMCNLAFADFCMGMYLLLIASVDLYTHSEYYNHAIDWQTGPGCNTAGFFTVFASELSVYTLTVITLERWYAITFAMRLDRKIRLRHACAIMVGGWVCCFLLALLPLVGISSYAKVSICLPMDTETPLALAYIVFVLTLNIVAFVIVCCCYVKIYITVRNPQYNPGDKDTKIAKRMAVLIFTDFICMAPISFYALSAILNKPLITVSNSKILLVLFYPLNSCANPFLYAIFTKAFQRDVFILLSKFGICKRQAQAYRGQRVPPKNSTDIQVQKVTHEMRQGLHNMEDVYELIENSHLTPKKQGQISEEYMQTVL
SMILES,Potency [1],Potency [2],outcome [3],Potency [4],Potency [5],Potency [6],Potency [7],Potency [8],Potency [9],Potency [10],Potency [11],Potency [12],Potency [13],outcome [14],Potency [15],Potency [16],Potency [17],outcome [18]
CNC(=O)Oc1ccccc1OC(C)C,inactive,inactive,inactive,inactive,inactive,inactive,inactive,inactive,inactive,inactive,inactive,inactive,inactive,inactive,inactive,inactive,inactive,inactive
CCOP(OCC)OCC,22.3 µM (active) and inactive,inactive,inactive,inactive,inactive,inactive,inactive,inactive,inactive,inactive,inactive,inactive,–,–,–,inactive,inactive,inactive
CN(C)N=O,inactive,inactive,inactive,inactive,inactive,inactive,inactive,inactive,inactive,inactive,inactive,inactive,–,–,–,inactive,inactive,inactive
CC(C)C1(C)N=C(c2nc3ccccc3cc2C(=O)O)NC1=O (configuration not stated),inactive,inactive,inactive,inactive,inactive,inactive,inactive,inactive,inactive,inactive,inactive,inactive,inactive,inactive,inactive,inactive,inactive,inactive
CCc1cccc(C)c1N(C(=O)CCl)C(C)COC (configuration not stated),inactive,inactive,inactive,inactive,inactive,inactive,inactive,inactive,inactive,inactive,25.7 µM (active) and 15.4 µM (active),inactive,45.8 µM (active) and 24.3 µM (active),inactive,inactive,inactive,inactive,inactive
CC(C)(C)OOC(=O)c1ccccc1,inactive,inactive,inactive,inactive,inactive,inactive,inactive,inactive,inactive,inactive,inactive,inactive,–,–,–,inactive,inactive,inactive
COCCl,inactive,inactive,inactive,inactive,inactive,inactive,inactive,inactive,inactive,inactive,inactive,inactive,inactive,inactive,inactive,inactive,inactive,inactive
Clc1ccc(Cl)cc1,inactive,inactive,inactive,inactive,inactive,inactive,inactive,inactive,inactive,inactive,inactive,inactive,–,–,inactive,inactive,inactive,inactive
COP(N)(=O)SC (configuration not stated),inactive,inactive,inactive,inactive,inactive,inactive,inactive,inactive,inactive,inactive,inactive,inactive,–,–,–,inactive,inactive,inactive
CC(C#N)CCC#N (configuration not stated),inactive,inactive,inactive,inactive,inactive,inactive,inactive,inactive,inactive,–,–,inactive,inactive,inactive,inactive,inactive,inactive,inactive
c1ccc(-c2ccccc2)cc1,inactive,inactive,inactive,inactive,inactive,inactive,inactive,inactive,inactive,–,–,inactive,–,–,inactive,inactive,inactive,inactive
C1CC2OC2CC1C1CO1 (configuration not stated),inactive,inactive,inactive,inactive,inactive,inactive,inactive,inactive,inactive,inactive,inactive,inactive,–,–,inactive,inactive,inactive,inactive
Cc1cc(-c2cc(C)c(N)c(C)c2)cc(C)c1N,inactive,inactive,inactive,inactive,inactive,inactive,inactive,inactive,inactive,inactive,inactive,inactive,–,–,–,inactive,–,inactive
BrCCBr,inactive,inactive,inactive,inactive,inactive,inactive,inactive,inactive,inactive,inactive,inactive,inactive,inactive,inactive,inactive,inactive,inactive,inactive
CN(C)CCO,inactive,inactive,inactive,inactive,inactive,inactive,inactive,inactive,inactive,inactive,inactive,inactive,inactive,inactive,inactive,inactive,inactive,inactive
O=C(NC(=O)c1c(F)cccc1F)Nc1cc(Cl)c(OC(F)(F)C(F)C(F)(F)F)cc1Cl (configuration not stated),inactive,inactive,inactive,inactive,inactive,inactive,inactive,inactive,inactive,inactive,inactive,inactive,inactive,inactive,inactive,inactive,inactive,inactive
CCOP(=S)(OCC)SCCSCC,inactive,inactive,inactive,inactive,inactive,inactive,inactive,inactive,inactive,inactive,inactive,inactive,–,–,–,inactive,inactive,inactive
